Experimental data from PubChem BioAssay (NCATS).
Records with an inconclusive call do not appear. Unmarked numbers belong to inactive results. Calls of active or inactive are those of the source. Calls follow the shape of the dose curve; as a rule, active = well fitted inhibition curve with a large enough effect; inconclusive = small, poorly fitted or top-dose-only effect; inactive = flat fitted curve, though single readings scatter. Square brackets hold non-standard residues; d marks the D form. Peptide text beside a SMILES is read from it. ξ: configuration not given here. d(hArg(Et2)) = CCN=C(NCC)NCCCC[C@@H](N)C(=O)O; hArg(Et2) = CCN=C(NCC)NCCCC[C@H](N)C(=O)O; Phe(4-Cl) = N[C@@H](Cc1ccc(Cl)cc1)C(=O)O; ξ2Nal = NC(Cc1ccc2ccccc2c1)C(=O)O; 3Pal = N[C@@H](Cc1cccnc1)C(=O)O; ξP = O=C(O)C1CCCN1

Target: Glutathione peroxidase 1 (Homo sapiens) (UniProt P07203)
Experiment: Primary qHTS Assay for Inhibitors of Recombinant Selenoprotein Glutathione Peroxidase 1 (GPX1) (AID 1845191); also: nearly all actives have a fitted effect of over 65% in size
Details: recombinant GPX1, GR-coupled NADPH fluorescence, 15 min; series mostly up to 48.8 µM; activity, negative = inhibition: at the top concentration
Outline: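 GPX1 10 nM, GR 100 nM, GSH 1 mM, NADPH 0.5 mM, CHP 0.5 mM (final). 30-min cpd preincubation, RT. Ex340/Em450 read t=0, t=15 min.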
% is scaled to controls: 0 for no effect and ±100 for the full control effect; potency is read from the fitted curve at half-maximal effect.

Chain of Glutathione peroxidase 1 (Homo sapiens) (P07203 whole entry, looked up): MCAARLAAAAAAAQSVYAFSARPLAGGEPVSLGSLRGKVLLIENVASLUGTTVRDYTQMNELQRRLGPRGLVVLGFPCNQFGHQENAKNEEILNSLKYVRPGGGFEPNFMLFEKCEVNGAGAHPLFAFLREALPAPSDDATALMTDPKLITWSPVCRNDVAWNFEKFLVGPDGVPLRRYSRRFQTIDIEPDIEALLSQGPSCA

SMILES | activity, negative = inhibition | outcome | Potency
CN1CCN(C(c2ccc(Cl)cc2Cl)c2sc3nc(-c4ccco4)nn3c2O)CC1 (stereo not given) | -18.3% | – | –
COc1ccc(Cl)cc1NC(=O)Nc1cc(C)nc2ccccc12 | -0.0312% | – | –
C#C[C@]1(O)CC[C@H]2[C@@H]3CCC4=CC(=O)CC[C@@H]4[C@H]3C(=C)C[C@@]21CC | – | inactive | –
C[C@@H]1[C@H](C)CC[C@]2(C(=O)O[C@@H]3O[C@@H](CO[C@@H]4O[C@@H](CO)[C@@H](O[C@@H]5O[C@@H](C)[C@@H](O)[C@@H](O)[C@H]5O)[C@@H](O)[C@H]4O)[C@@H](O)[C@@H](O)[C@H]3O)CC[C@]3(C)C(=CC[C@H]4[C@@]5(C)C[C@@H](O)[C@@H](O)[C@](C)(CO)[C@@H]5CC[C@@]43C)[C@H]12 | 0.101% [at 15.3 µM] | – | –
Cc1ccc(-c2nc(-c3cc4cccc(OCc5cccc(C)c5)c4oc3=O)no2)cc1 | – | inactive | –
CCc1ccc(Nc2c(F)c(F)cc(F)c2F)c(CC(=O)O)c1 | – | inactive | –
CCNC(=NCCCC[C@H](NC(=O)[C@H](CC(C)C)NC(=O)[C@@H](CCCCN=C(NCC)NCC)NC(=O)[C@@H](Cc1ccc(O)cc1)NC(=O)[C@@H](CO)NC(=O)[C@H](Cc1cccnc1)NC(=O)[C@H](Cc1ccc(Cl)cc1)NC(=O)C(Cc1ccc2ccccc2c1)NC(C)=O)C(=O)N1CCCC1C(=O)N[C@H](C)C(N)=O)NCC (stereo not given in full) (Ac-[ξ2Nal][Phe(4-Cl)][3Pal][dS][dY][d(hArg(Et2))]L[hArg(Et2)][ξP][dA]-NH2) | -25.8% | – | –
CC(C)=C(C#N)C(=O)N1CCCN(c2cc(NCCC(=O)O)nc(-c3ccccn3)n2)CC1 | – | inactive | –
CC(C)(C)c1ccc(S(=O)(=O)Nc2ccc(-n3ccnc3)cc2)cc1 | -13.1% | – | –
O=S1(=O)CCN(CN2CCS(=O)(=O)NC2)CN1 | 1.25% | – | –
COc1ccc(OC)c(N2C(=O)C(Cl)=C(N3CCCCC3)C2=O)c1 | -1.17% | – | –
COc1ccc(CNc2nc(N3CCC[C@H]3CO)ncc2C(=O)NCc2ncccn2)cc1Cl | – | inactive | –
Nc1c(C(=O)Nc2ccc(F)cc2)sc2nc(-c3cccs3)cc(C(F)(F)F)c12 | – | – | 14.3 µM (active)
NC(=O)C1(N2CCCCC2)CCN(CCCN2c3ccccc3CCc3ccccc32)CC1 | -22.3% | – | –
Clc1cccc(N2CCN(c3nc4ccccc4c4nc(-c5cccnc5)nn34)CC2)c1 | – | inactive | –
O=C(CCc1cc(=O)[nH]o1)N[C@H](C1CCNCC1)C1CC(O)C1 (stereo not given in full) | 2.98% | – | –
CCc1ccccc1N1C(=O)N(Cc2cc(=O)n3ccccc3n2)c2ccccc2S1(=O)=O | -5.59% | – | –
C=CS(=O)(=O)N1CCCN(c2cc(NCCC(=O)O)nc(-c3ccccn3)n2)CC1 | – | inactive | –
Cc1cc(CC(C)C[Si](C)(O[Si](C)(C)C)O[Si](C)(C)C)c(O)c(-n2nc3ccccc3n2)c1 (stereo not given) | – | inactive [at 15.3 µM] | –
Cc1ccc2c(c1)-c1nc(-c3ccc(Cl)cc3)cc(-c3coc4ccccc4c3=O)c1CO2 | -7.89% | – | –

SMILES | activity, negative = inhibition | outcome | Potency
CCCCCCCCCC(=O)OCCN1CCN(CC/C=C2\c3ccccc3Sc3ccc(C(F)(F)F)cc32)CC1 | -26% | – | –
CCCCCCCCCCCCCCCC(=O)OCC(=O)[C@@]1(O)[C@H](C)C[C@H]2[C@@H]3CCC4=CC(=O)C=C[C@]4(C)[C@@]3(F)[C@@H](O)C[C@@]21C | -29.2% | – | –
COc1cccc(-n2c(=O)[nH]c3cc(Cl)n(-c4ccc(-c5cccc(OC)c5O)cc4)c3c2=O)c1 | -14.3% | – | –
O=C(NCC(=O)N1CCCCC1)Nc1ccc2nnsc2c1 | – | inactive | –
C[C@]12C=CC(=O)C=C1CC[C@@H]1[C@@H]2[C@@H](O)C[C@@]2(C)[C@H]1CC[C@]2(O)C(=O)COC(=O)c1cccc(S(=O)(=O)O)c1 | -1.49% | – | –
COc1cc2oc(-c3ccccc3)cc(=O)c2c(OC)c1OC | -19.6% | – | –
O=c1cc(N2CCOCC2)oc2c1ccc1ccccc12 | -20.2% | – | –
Cc1ccc(Nc2ncc(C(=O)N3CCN(c4ccc(F)cc4)CC3)c3ccccc23)cc1Cl | -12.7% | – | –
Cc1nc2c(C#N)c[nH]n2c(=O)c1C(C)C | -0.35% | – | –
CCc1nc2c(sc3nc4c(cc32)COC(C)(C)C4)c(=O)n1Cc1ccco1 | -14.7% | – | –
Cc1ccc(N2CCN(C(=O)CCc3c(C)nc4c(c3C)c(=O)n(C)c(=O)n4C)CC2)c(C)c1 | – | inactive | –
Cn1cc(C(=O)Cc2ccccc2)cc1/C=C/C(=O)NO | -14.2% | – | –
CC[C@H](C)C1NC(=O)[C@H](Cc2ccc(O)cc2)NC(=O)[C@@H](N)CSSC[C@@H](C(=O)N2CCC[C@H]2C(=O)N[C@@H](CC(C)C)C(=O)NCC(N)=O)NC(=O)[C@H](CC(N)=O)NC(=O)[C@H](CCC(N)=O)NC1=O (stereo not given in full) | -18.5% | – | –
O=C(Cn1c(=O)oc2cc(S(=O)(=O)N3CCCCC3)ccc21)NCc1ccc(Cl)cc1 | – | inactive | –
CCN1CCN(C(c2ccc(C)cc2)c2sc3nc(-c4ccco4)nn3c2O)CC1 (stereo not given) | – | inactive | –
Fc1ccc(N2CCN(c3nc4ccccc4c4nc(-c5ccccc5)nn34)CC2)cc1 | -2.15% | – | –
CC(C)CCC[C@@H](C)[C@H]1CC[C@H]2[C@@H]3CC=C4C[C@@H](O)CC[C@]4(C)[C@@H]3CC[C@]12C | 1.51% [at 27.7 µM] | – | –
CCC(Sc1nnc2c(n1)[nH]c1ccccc12)C(=O)N1c2ccccc2Sc2ccccc21 (stereo not given) | 3.54% | – | –
OCCN1CCN(C(c2ccc(Cl)cc2Cl)c2sc3nc(-c4ccco4)nn3c2O)CC1 (stereo not given) | -9.13% | – | –
COC(=O)CCSC/C=C(\C)CCn1cc(CCc2ccc(-c3ccccc3)cc2)nn1 | -1.95% | – | –
